# VCAM1 TNFa inh = reduces TNF alpha induced VCAM1 expression in HUVEC; HUVEC TNFa-induced VCAM-1 immunofluorescence, high-content imaging; inhibition, % at 2 µM; hit rate 0.48% among 95,000; AID 802;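 active means inhibition above the batch mean plus 3 SD, with images confirmed as a hit by eye, cut at about 37% in these data; inconclusive means inhibition above that limit but hit not confirmed in images; inactive means inhibition not above that limit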;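 further: 0% = TNF-stimulated DMSO wells and 100% = unstimulated control wells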
# E-sel TNF inh = blocks E-selectin expression induced by TNF alpha | inhibition, % at 2 µM | hit rate 0.71% among 120,000 | HUVEC TNFa-induced E-selectin immunofluorescence, high content | AID 1246;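 active means inhibition above the batch mean plus 3 SD, and confirmed as a hit on visual image review, cut at about 43% in these data; inconclusive means passes the inhibition cutoff but fails visual image review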;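 further: 0% = TNF-stimulated DMSO wells and 100% = unstimulated control wells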
# HUVEC tox TNFa = HUVEC cytotoxicity counter-screen, TNF alpha stimulated; hit rate 0.17% among 93,000; HUVEC TNFalpha-stimulated, Hoechst cell count, imaging; cell count reduction, % at 2 µM;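 active means cell count reduction exceeding the screen mean by over 5 SD, scaled to untreated wells per plate, cut at about 78% in these data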;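 further: cells counted after 24 h of TNF alpha exposure following the 1 h pretreatment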
# cytoskel mod = modifiers of cytoskeleton assembly. hit rate 0.18% among 91,000. AID 836. inhibition, % at 2 µM. HUVEC TNFa F-actin phalloidin imaging, high content;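 active means inhibition above the batch mean plus 3 SD and confirmed as a hit by visual image inspection, cut at about 30% in these data, passing the limit was not always enough; inconclusive means above the inhibition threshold but rejected on visual inspection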
# Starred values were filed as active, the others as inactive; ? = inconclusive; / = no result shown. Sampled rows, rich in hits. Any-hit rate of the full collection: about 1.1%.
SMILES,VCAM1 TNFa inh,E-sel TNF inh,HUVEC tox TNFa,cytoskel mod
COc1ccc(-c2ccc(C(=S)N3CCN(C(C)=O)CC3)o2)cc1,-10.1,64.3*,9.8,-5.1
Cc1ccc(CNC(=O)COC(=O)CCC(=O)c2cccs2)cc1,/,5.4,/,/
CCc1c(C)nc2ncnn2c1N1CCCC(C(=O)Nc2ccc(NC(C)=O)cc2)C1 (configuration not stated),-8.4,-6.8,-5.2,5.8
Cc1ccc(CN2C(=O)CCC2C(=O)NCc2ccccc2Cl)cc1 (configuration not stated),/,-0.6,/,/
Cc1ccc(C)c(NC(=S)NC(NC(=O)Cc2cccc3ccccc23)C(Cl)(Cl)Cl)c1 (configuration not stated),67.2*,-19.6,/,-15.3
CC(=O)c1c(C)[nH]c(C(=O)N2CCc3ccccc32)c1C,8.7,/,-16.8,-7.5
O=C(OCC1CC(c2ccccn2)=NO1)c1ccc(Br)cc1 (configuration not stated),/,96.0*,/,/
CCOC(=O)c1ccc(NC(=O)Cn2nnc(-c3ccccc3)n2)cc1,88.2*,/,98.4*,22.7
Oc1ccc(-c2csc(-c3ccccc3)n2)cc1O,0.6,50.8*,-2.8,-27.5
c1csc(C(c2nnnn2C2CCCC2)N2CCOCC2)c1 (configuration not stated),/,-17.1,/,/
O=C(NCC(c1cccs1)N1CCOCC1)c1ccccc1NS(=O)(=O)c1cc([N+](=O)[O-])ccc1Cl (configuration not stated),/,7.6,/,/
COCCn1c(SCC(=O)c2ccc(Cl)cc2)nnc1C(C)C,-1.3,70.9*,-13.1,54.5
CCOc1ccc(C2C(C#N)=C(C)NC3=C2C(=O)c2ccccc23)cc1 (configuration not stated),3.5,9.7,0.9,1.5
COc1cccc(C2C(C(=O)OCc3ccccc3)=C(C)Nc3ncnn32)c1OC (configuration not stated),2.1,7.0,-30.3,4.2
COc1ccccc1C(=O)Nc1ccc2c(c1)nc(CN1CCN(C(C)=O)CC1)n2C,90.2*,21.3,-10.5,6.5
Cc1cc(C)c(C#N)c(SCc2nc3ccccc3[nH]2)n1,16.7,-29.4,-45.6,33.5*
Cc1ccc(OCC(=O)Nc2ccc(Cl)cc2)c(-n2nc3ccccc3n2)c1,-2.6,-33.2,-9.6,18.1
CN1C(=O)CSC1=NC12CC3CC(CC(C3)C1)C2,26.5,-13.9,-11.8,11.8
COc1cc(-n2cnnn2)ccc1S(=O)(=O)N1CCOCC1,-24.3,/,-22.3,6.4
Oc1ccc(/C=C/c2ccc3ccccc3n2)cc1,/,-11.2,/,/
CCOC(=O)c1cnn(-c2nc(CC)nc3sc4c(c23)CCC4)c1N,91.9*,/,76.5,-11.2
O=[N+]([O-])c1ccc(Sc2nc3ccccc3o2)c([N+](=O)[O-])c1,73.2*,38.3,34.8,-19.5
O=C(N/N=C1/CCS(=O)(=O)c2ccc(F)cc21)c1ccccn1,/,81.3*,/,/
Nc1ccc2nc(-c3ccc(N)c(Cl)c3)[nH]c2c1,-32.5,-19.4,-10.4,45.5*
O=C1OCC(CO)(CO)N=C1NNc1ccccc1Cl,-6.2,-15.7,-34.0,31.3*
SMILES,VCAM1 TNFa inh,E-sel TNF inh,HUVEC tox TNFa,cytoskel mod
O=C(Nc1ccccc1N1CCOCC1)c1ccc([N+](=O)[O-])cc1,-5.7,21.2,-23.0,16.0
CCN1C(=O)CSC1=NC12CC3CC(CC(C3)C1)C2,96.4*,-2.4,66.1,-22.5
c1ccc2c(c1)nc(NC1CCCCC1)c1nncn12,9.1,/,-16.3,12.4
CCOC(=O)N1CCN(C(=S)NCCOC)CC1,14.9,19.6,-15.2,-12.5
COc1ccc(-n2nc([N+](=O)[O-])c(=NCc3ccco3)n2O)cc1,/,-10.9,/,/
CCOC(=O)c1cc(-c2ccccc2)sc1NC(=S)Nc1cccc(C)n1,4.5,53.9*,3.9,-33.6
COC(=O)C1=C(C)OC(N)=C(C#N)C1c1ccco1 (configuration not stated),19.3,-7.9,-0.4,-0.8
Cc1ccc([N+](=O)[O-])cc1N/C=C1\CCc2ccccc2C1=O,2.4,-32.3,0.9,18.1
CCCn1c(=O)c2ccccc2n2c(SCC(=O)NCc3cccs3)nnc12,23.0,-6.7,-21.5,78.9*
COc1cc(C2Nc3ccc4ncccc4c3C3=C2C(=O)CCC3)cc(OC)c1O (configuration not stated),91.2*,-6.3,-18.0,-5.9
C/C(=N\N1CCN(c2ccccc2)CC1)c1ccncc1,/,-13.8,/,/
Cn1c(CN2CCOCC2)nnc1SCC(=O)NCCc1ccccc1,14.5,-2.0,-3.9,-8.3
CCN(CC)CCOCCOc1cc(C)c(Cl)c(C)c1,15.9,8.3,3.5,-13.1
CC(=O)c1c(C(C)=O)c(C)n(NC(=O)c2cccnc2)c1C,12.0,/,-26.8,-3.4
O=C(c1ccccc1)N1CCc2ccccc21,-7.1,14.0,0.0,12.9
COc1cc(N2CCCC2)c(OC)cc1/C=c1/sc2nc3ccccc3n2c1=O,22.2,/,-13.0,30.7*
COc1cccc([C@@H]2Oc3ccc(OC)cc3C(=O)[C@H]2OC(=O)NCc2ccc3c(c2)OCO3)c1,/,-14.0,/,/
O=C(N/N=C\c1ccc(CNS(=O)(=O)c2ccc(Cl)cc2)o1)C(=O)Nc1ccc(Oc2ccccc2)cc1,/,91.8*,/,/
CC(C)COc1ccc(CSCCNC(=S)Nc2ccccc2)cc1,11.8,-48.6,7.0,-15.9
O=C(c1ccccc1F)N1CCN(c2ccccc2F)CC1,/,90.8*,/,/
Cc1ccccc1Nc1scc(-c2ccc(Cl)cc2)[n+]1-c1ccccc1C,/,0.5,/,/
COc1ccc(-c2nc(CS(=O)CC(=O)NCc3cccnc3)c(C)o2)cc1 (configuration not stated),18.5,/,82.2*,13.2
Cc1cc(/C=C(\C#N)C(=O)NCCc2c[nH]c3ccccc23)c(C)n1C,/,13.4,/,/
CN1C(=O)/C(=C\c2ccccc2)Sc2ccc(C(=O)N3CCN(c4ccccn4)CC3)cc21,-0.1,-1.9,3.2,6.6
CCCCNC(=O)CSc1cc(=O)n(C)c2ccccc12,0.3,/,39.9,30.8*
SMILES,VCAM1 TNFa inh,E-sel TNF inh,HUVEC tox TNFa,cytoskel mod
Cn1c(C(=O)NCCN2CCOCC2)cc2sccc21,64.1,/,88.3*,-14.5
COC(=O)c1c(-c2ccccc2)csc1NC(=O)c1ccco1,2.6,71.2*,7.5,-18.6
CC(=O)N(Cc1ccco1)c1nc(C(=O)Nc2ccc(Cl)cc2)c(C)s1,/,-7.3,/,/
COc1ccc(-n2nc([N+](=O)[O-])c(=NCCc3ccc(Cl)cc3)n2O)cc1,3.5,55.5*,2.4,14.6
COc1ccc(-c2nc(CNS(=O)(=O)c3ccc(OC)c(OC)c3)cs2)cc1,7.9,58.2*,-37.6,-7.3
O=S(=O)(CC(CN1CCCC1)N1CCCC1)c1ccc2ccccc2c1 (configuration not stated),29.4,9.2,10.5,-13.9
Cc1ccc(/C=C2/SC(=O)NC2=S)o1,/,-6.6,/,/
COc1c(S(=O)(=O)n2nc(C)cc2C)ccc(Cl)c1Cl,21.9,-0.1,6.1,-30.1
Cc1nc(-c2cccnc2)sc1C(=O)Nc1ccc(C(F)(F)F)cc1,-0.3,9.7,17.7,23.2
S=C(Nc1cccc2ccccc12)N1CCN(c2ncccn2)CC1,-19.9,-34.5,-2.0,-13.6
